Unmarked numbers belong to inactive results. Records with an inconclusive call do not appear. Calls of active or inactive are those of the source. Unless noted, calls come from the whole dose curve; as a rule, active = well fitted curve in the direction sought with a large enough effect in the repeat runs; inconclusive = weak or mixed curves; inactive = no such curve, though single readings can be large; an effect the other way counts as inactive or inconclusive.

Test [1] is described as follows: A CellTox Green Cytotoxicity Assay to monitor cytotoxicity in HepG2 cells - 0 hour (AID 1224882). Note: nearly all actives have a fitted effect of over 35% in size. The gist of the method: (§1)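 Real-time, homogeneous cytotoxicity readout: dead-cell DNA staining by CellTox Green in HepG2 monolayers, fluorescence measured at timed intervals up to 40 h of continuous compound exposure.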
The nature of test [2]: A CellTox Green Cytotoxicity Assay to monitor cytotoxicity in HepG2 cells - 32 hour (AID 1224883). Note: nearly all actives have a fitted effect of over 50% in size. Note: potency is the fitted concentration of half-maximal effect. The essentials:
as §1

Test [3] in a line: A CellTox Green Cytotoxicity Assay to monitor cytotoxicity in HEK293 cells - 8 hour (AID 1224884). Note: nearly all actives have a fitted effect of over 35% in size. Note: potency is the fitted concentration of half-maximal effect. The essentials: (§2)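 Cytotoxicity was tracked continuously in HEK293 cells by a DNA-binding dye excluded from viable cells. Compounds were transferred in DMSO 5 h after seeding; fluorescence was recorded at intervals up to 40 h.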
Test [4] is described as follows: qHTS RealTime-Glo MT Cell Viability Assay in HepG2 cells - 16 hour (AID 1224885). Note: nearly all actives have a fitted effect of over 50% in size. Note: potency is the fitted concentration of half-maximal effect. The essentials:
(§3)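 Cells + NanoLuc/prosubstrate dispensed (600 cells/well) → 5 h at 37 C/5% CO2 → compounds in DMSO transferred → 40 h incubation at 37 C, luminescence read at 0, 8, 16, 24, 32, 40 h.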

Test [5] is described as follows: qHTS RealTime-Glo MT Cell Viability Assay in HEK293 cells - 24 hour (AID 1224886). For activity change, negative = cytotoxicity: top concentration of the series differs between compounds. Note: nearly all actives have a fitted effect of over 50% in size. Note: potency is the fitted concentration of half-maximal effect. The essentials:
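Tox21 10K qHTS, HEK293, 600 cells/well, RealTime-Glo reagent co-dispensed with cells; 5 h preincubation, compound by pintool, 37 C, luminescence at 0–40 h.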
(qHTS replaces the single test concentration by a dilution series.)

Test [6] can be described thus: qHTS RealTime-Glo MT Cell Viability Assay in HEK293 cells - 8 hour (AID 1224887). For activity change, negative = cytotoxicity: top concentration of the series differs between compounds. Note: nearly all actives have a fitted effect of over 50% in size. Note: potency is the fitted concentration of half-maximal effect. The essentials:
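Nonlytic bioluminescent viability monitoring. HEK293 at 600 cells/well with reagent; 5 h settle; compound transfer by pintool; plates held at 37 C and read at set time points.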

Test [7] in a line: A CellTox Green Cytotoxicity Assay to monitor cytotoxicity in HEK293 cells - 16 hour (AID 1224888). Note: nearly all actives have a fitted effect of over 35% in size. Note: potency is the fitted concentration of half-maximal effect. The essentials: as §2
A short description of test [8]: qHTS RealTime-Glo MT Cell Viability Assay in HepG2 cells - 0 hour (AID 1224889). Note: nearly all actives have a fitted effect of over 50% in size. The gist of the method: as §3
Test [9] is described as follows: qHTS assay to identify small molecule antagonists of the estrogen receptor alpha (ER-alpha) signaling pathway using the BG1 cell line in the presence of 0.1 nM 17-beta-estradiol - cell viability counter screen (AID 1259241). Note: nearly all actives have a fitted effect of over 40% in size. Note: potency is the fitted concentration of half-maximal effect. The essentials:
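In this screen, hormone-deprived VM7Luc4E2 cells were seeded at 4,000 per well, dosed with compound and 0.1 nM estradiol final, and incubated 22 hr at 37C and 5% CO2; fluorogenic live-cell protease signal reported viability.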

The nature of test [10]: qHTS assay to identify small molecule antagonists of the androgen receptor (AR) signaling pathway using the MDA cell line in the presence of 0.5 nM R1881 - cell viability counter screen (AID 1259242). Note: nearly all actives have a fitted effect of over 45% in size. Note: potency is the fitted concentration of half-maximal effect. The essentials:
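Cytotoxicity toward MDA-kb2 cells is measured by CellTiter-Fluor live-cell protease fluorescence after 16 hr compound exposure at 37C in the presence of 0.5 nM R1881 stimulator.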

In test [11] the target is Estrogen receptor (Homo sapiens) (UniProt P03372). Nature of the test: qHTS assay to identify small molecule antagonists of the estrogen receptor alpha (ER-alpha) signaling pathway using the BG1 cell line in the presence of 0.1 nM 17-beta-estradiol (AID 1259244). Note: nearly all actives have a fitted effect of over 50% in size. Note: potency is the fitted concentration of half-maximal effect. The essentials: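 After 5 days in hormone-depleted medium (charcoal-stripped serum, no phenol red), VM7Luc4E2 cells were seeded, incubated 24 h, then co-treated with compound and 0.1 nM (final) estradiol for 22 h before luminescence detection.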

Test [12] can be described thus: qHTS assay to identify small molecule HDAC inhibitors (AID 1259364). Note: top concentration of the series differs between compounds; nearly all actives have a fitted effect of over 45% in size. The gist of the method: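 Homogeneous cell-based luminescent assay of endogenous class I/II HDAC activity; HCT-116 cells, 2 h compound exposure, 30 min HDAC-Glo development at RT.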
A short description of test [13]: qHTS assay to identify small molecule HDAC inhibitors - cell viability counter screen (AID 1259365). For activity change, negative = cytotoxicity: series mostly up to about 92 µM. Note: nearly all actives have a fitted effect of over 50% in size. Note: potency is the fitted concentration of half-maximal effect. The gist of the method: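 Measured quantity is CellTiter-Glo luminescence from wild-type HCT-116 cells after compound incubation of 2hr at 37C, 5% CO2; reagent developed 30min at room temperature.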
Test [14] can be described thus: qHTS assay to identify small molecule agonists of the sonic hedgehog signaling (Shh) pathway - cell viability counter screen (AID 1259366). Note: nearly all actives have a fitted effect of over 50% in size. Note: potency is the fitted concentration of half-maximal effect. The gist of the method:
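In quantitative high-throughput format, 3T3 Gli1-Luc cells were exposed to compounds for 24hr and multiplexed for viability using CellTiter-Fluor, incubated 1hr at 37C before the fluorescence read.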

A short description of test [15]: qHTS assay to identify small molecule antagonists of the sonic hedgehog signaling (Shh) pathway - cell viability counter screen (AID 1259367). Note: nearly all actives have a fitted effect of over 55% in size. Note: potency is the fitted concentration of half-maximal effect. The essentials:
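After a 4 hr settling period, 3T3 Gli1-Luc cells were treated with DMSO-dissolved chemicals and conditioned medium, kept 24 hr at 37C in 5% CO2, and assayed for viability by CellTiter-Fluor fluorescence following 1 hr reagent incubation.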

Test [16] can be described thus: qHTS assay to identify small molecule agonists of the sonic hedgehog signaling (Shh) pathway (AID 1259368; calls by dose curve;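 note: NIH/3T3-derived 3T3Gli1-Luc cells carrying a stable Gli1-driven firefly luciferase reporter; series mostly up to about 92 µM; nearly all actives have a fitted effect of over 15% in size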). The gist of the method:
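Steps: seed 3T3 Gli1-Luc cells, incubate 4 hr at 37 C, pin-transfer compounds in DMSO alongside a positive control, incubate 24 hr, add luciferase detection reagent, wait 30 min at room temperature, read luminescence.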

A short description of test [17]: A CellTox Green Cytotoxicity Assay to monitor cytotoxicity in HepG2 cells - 8 hour (AID 1224890). Note: nearly all actives have a fitted effect of over 45% in size. Note: potency is the fitted concentration of half-maximal effect. The gist of the method: as §1
Test [18] can be described thus: qHTS assay to identify small molecule antagonists of the sonic hedgehog signaling (Shh) pathway (AID 1259369; calls by dose curve; note: nearly all actives have a fitted effect of over 45% in size; note: potency is the fitted concentration of half-maximal effect). The essentials:
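Inhibition of Shh signalling is measured as reduced Gli1-response-element firefly luciferase output in an NIH/3T3-derived stable reporter clone stimulated with conditioned medium for 24hr.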

Test [19] has as its target Androgen receptor (Homo sapiens) (UniProt P10275). Nature of the test: qHTS assay to identify small molecule antagonists of the androgen receptor (AR) signaling pathway using the MDA cell line in the presence of 0.5 nM R1881 (AID 1259243). Note: nearly all actives have a fitted effect of over 50% in size. Note: potency is the fitted concentration of half-maximal effect. The gist of the method: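 Steps: seed MDA-kb2 cells, incubate 5 hr at 37C; pin-transfer compounds in DMSO; add R1881 to 0.5 nM final; incubate 16 hr; add ONE-Glo, wait 30 min at room temperature; read luminescence.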
% is set by controls: 0 for no effect and ±100 for the full control effect.

Sequence of Estrogen receptor (Homo sapiens) (P03372 whole entry, looked up): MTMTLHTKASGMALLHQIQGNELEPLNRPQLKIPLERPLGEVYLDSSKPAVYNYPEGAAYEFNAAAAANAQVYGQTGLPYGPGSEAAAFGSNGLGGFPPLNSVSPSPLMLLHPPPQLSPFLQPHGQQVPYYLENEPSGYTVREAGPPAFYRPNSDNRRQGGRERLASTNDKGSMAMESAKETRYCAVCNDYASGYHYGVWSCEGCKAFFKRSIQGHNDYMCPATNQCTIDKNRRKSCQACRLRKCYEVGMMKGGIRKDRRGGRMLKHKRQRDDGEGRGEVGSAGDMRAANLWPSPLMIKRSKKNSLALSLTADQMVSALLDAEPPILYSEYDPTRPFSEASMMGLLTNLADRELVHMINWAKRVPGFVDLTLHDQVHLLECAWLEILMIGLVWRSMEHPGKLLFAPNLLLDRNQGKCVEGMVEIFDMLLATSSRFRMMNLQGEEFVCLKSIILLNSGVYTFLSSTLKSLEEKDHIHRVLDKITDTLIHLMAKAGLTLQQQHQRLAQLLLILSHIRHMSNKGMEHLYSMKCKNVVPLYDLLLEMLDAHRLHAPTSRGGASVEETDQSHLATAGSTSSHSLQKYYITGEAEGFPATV
Sequence of Androgen receptor (Homo sapiens) (P10275 whole entry, looked up): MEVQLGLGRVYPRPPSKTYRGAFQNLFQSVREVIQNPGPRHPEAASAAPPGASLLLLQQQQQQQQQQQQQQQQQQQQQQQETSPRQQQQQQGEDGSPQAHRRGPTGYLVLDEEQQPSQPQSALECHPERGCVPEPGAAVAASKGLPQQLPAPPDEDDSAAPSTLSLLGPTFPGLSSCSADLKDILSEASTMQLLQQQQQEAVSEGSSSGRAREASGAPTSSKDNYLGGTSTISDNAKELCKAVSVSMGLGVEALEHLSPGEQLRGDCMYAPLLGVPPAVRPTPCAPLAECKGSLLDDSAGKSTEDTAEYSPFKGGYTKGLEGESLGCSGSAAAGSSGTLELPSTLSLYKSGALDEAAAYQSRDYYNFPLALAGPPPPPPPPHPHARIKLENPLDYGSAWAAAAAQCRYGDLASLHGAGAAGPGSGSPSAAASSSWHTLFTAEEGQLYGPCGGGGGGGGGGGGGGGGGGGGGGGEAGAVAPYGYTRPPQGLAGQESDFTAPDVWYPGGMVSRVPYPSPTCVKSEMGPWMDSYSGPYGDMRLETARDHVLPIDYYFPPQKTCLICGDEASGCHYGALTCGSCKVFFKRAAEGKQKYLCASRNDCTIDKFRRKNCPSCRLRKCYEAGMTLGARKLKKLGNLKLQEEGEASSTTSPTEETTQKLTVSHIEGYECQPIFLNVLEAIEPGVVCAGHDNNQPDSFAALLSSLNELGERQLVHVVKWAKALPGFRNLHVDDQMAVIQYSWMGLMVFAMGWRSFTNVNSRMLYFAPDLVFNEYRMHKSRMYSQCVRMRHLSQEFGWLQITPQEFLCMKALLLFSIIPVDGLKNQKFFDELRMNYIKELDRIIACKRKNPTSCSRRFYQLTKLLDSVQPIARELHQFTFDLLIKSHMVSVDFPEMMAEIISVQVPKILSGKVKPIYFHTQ

For the compound `COC(=O)CC(C)CCC=C(C)C` (centres undefined), the Potency result in test [1], in test [2], in [3], in test [4], in test [5] and in [6] was “inactive” throughout. The Potency result in [7], in test [8], in test [9], in test [10], in test [11] and in test [12] was “inactive” each time. The Potency result in test [13], in [14], in test [15] and in test [16] was “inactive” each time.

With `O=C1c2c(O)ccc([N+](=O)[O-])c2C(=O)c2c([N+](=O)[O-])ccc(O)c21`, the Potency result in test [1], in test [2], in test [3], in test [7], in [17] and in test [16] was “inactive” in each case. For the same compound, the Potency in [4] was 24.3 µM (active); in test [5], 19.3 µM (active); in test [6], 7.69 µM (active); in [9] it was 30.4 µM (active); in [10] it was 27.1 µM (active); in test [11], 27.1 µM (active). The Potency in test [13] was 21.5 µM (active); in test [14] it was 17.1 µM (active); in test [15], 10.8 µM (active); in [18], 1.52 µM (active).

Turning to `C=CC(=C)CC/C=C(\C)CCC=C(C)C`, the cytotoxicity in [1] is -7.07% [at 15.8 µM]. For the same compound, the cytotoxicity increase in [2] is 2.06% [at 15.8 µM]; in [3], 0.0594% [at 15.8 µM]. Moreover, the activity change, negative = cytotoxic in [4] was 1.17% [at 15.8 µM]. The activity change, negative = cytotoxicity in test [5] is -7.54% [at 15.8 µM]; in test [6] it was -9.22% [at 15.8 µM]; in test [8], 8.34% [at 15.8 µM]; in test [9] it was 2.52% [at 19 µM]; in [13], 3.69% [at 19 µM]. The activity change in test [7] is 2.36% [at 15.8 µM, active compounds read high]; in [16], 0.047% [at 18.9 µM, active compounds read high]. Besides, the results for the viability change, negative = cytotoxic in test [10] and in test [14] were 2.29% [at 19 µM] and -6.51% [at 19 µM], respectively. The activity change, negative = inhibition in test [11] is 3.24% [at 19 µM]; in [12] it was 8.2% [at 19 µM].

Consider `Cc1ccc(O)cn1`, for which the Potency entry in [1], in [2], in test [3], in [4], in [5] and in test [6] was “inactive” each time. Besides, the Potency entry in [7], in test [8], in test [17], in [10], in test [19] and in test [11] was “inactive” in each case. The Potency result in test [12], in test [13], in test [14], in test [15] and in test [16] was “inactive” each time.

For `Cc1cccc(Br)c1`, the Potency result in test [1], in test [2], in test [3], in test [4], in test [5] and in test [6] was “inactive” in each case. The Potency entry in test [7], in [17], in test [9], in test [10], in test [12] and in test [13] was “inactive” in each case. The Potency result in [14] and in [16] was “inactive” in each case. Further, in [18], the Potency is 27.4 µM (active).

On to `CCCOc1sc(C(=O)N2CCC(c3cc(CN)ccc3F)CC2)c(C)c1Br`, for which the Potency entry in test [1], in test [16] and in test [18] was “inactive” in each case. Also, the Potency in test [2] was 17.9 µM (active); in test [3] it was 40 µM (active); in test [4], 22.5 µM (active); in [5], 20 µM (active); in [6], 17.9 µM (active); in [7], 35.7 µM (active). In addition, the Potency was 40 µM (active) in test [17]; 39.7 µM (active) in test [10]; 39.7 µM (active) in [19]; 22.3 µM (active) in test [14]; 25 µM (active) in test [15].

`CCOC(/C=C(\C)CCC=C(C)C)OCC`: the Potency entry in test [1], in test [2], in test [3], in test [4], in test [5] and in [6] was “inactive” throughout. In addition, the Potency result in test [7], in test [8], in test [17], in [10], in [11] and in test [12] was “inactive” throughout. Moreover, the Potency entry in test [13], in [14], in [15] and in test [16] was “inactive” in each case.

These data come from PubChem BioAssay (Tox21).
